HADH2 inhib = blocks human hydroxyacyl-CoA dehydrogenase type II. Potency, µM (highest dose often 57.1 µM), most hits filed as inhibitors. 73,000 tested, 3.4% active. recombinant HADH2, NADH fluorescence, beta-hydroxybutyryl-CoA; further: nearly all actives have a fitted effect of over 60% in size
Target sequence (Q99714 whole entry, looked up, one chain of several): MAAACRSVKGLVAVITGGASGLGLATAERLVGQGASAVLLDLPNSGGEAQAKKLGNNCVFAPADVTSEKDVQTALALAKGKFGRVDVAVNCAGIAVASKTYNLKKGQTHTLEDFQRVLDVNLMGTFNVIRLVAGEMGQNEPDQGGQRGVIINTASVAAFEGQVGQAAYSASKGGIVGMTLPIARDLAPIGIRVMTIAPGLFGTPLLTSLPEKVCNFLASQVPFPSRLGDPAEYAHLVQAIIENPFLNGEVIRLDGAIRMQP
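Buffer 100 mM Tris-HCl pH 9.0/0.01% Tween-20; HADH2 20 nM; NAD+ 1 mM; beta-hydroxybutyryl-CoA 90 uM (all final). 15 min cpd preincubation, RT.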
AID923 = qHTS Assay for Allosteric/Competitive Inhibitors of Caspase-1: Spectroscopic Profiling in AFC Spectral Region; compound fluorescence, AFC spectral region (405/520 nm); 75,000 tested, 1.1% active; AID 923, 2007; Potency, µM (highest dose often 57.5 µM), actives largely listed as activators
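Compound autofluorescence profiled at 405 nm ex/520 nm em during kinetic caspase 1 run (50 nM enzyme, 5 uM Ac-WEHD-AFC, HEPES pH 7.5, 10 mM DTT). Titration up to 57 uM; baseline from regression intercept, normalized to AFC standard curve.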
4MU fluor = compounds fluorescent in 4-MU spectral region; max dye-equivalent concentration, M; compound autofluorescence, 340/450 nm, 4-MU equivalents; stronger effect = higher value; 59,000 tested, 11% active; in the data active means max dye-equivalent concentration above about 10 nM; inconclusive means mostly about 1.1 nM to 9.6 nM
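Compounds in 100 mM Tris, pH 8.0, sat 15 min at room temperature before fluorescence was read at 340 nm excitation/450 nm emission; a per-plate six-point 4-MU standard curve converted signals to dye-equivalent concentration at each compound concentration.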
HSD17B inhib = inhibitors of human HSD17B10 dehydrogenase | AID 893 | recombinant HSD17B10, NADH fluorescence kinetic | 75,000 tested, 7.6% active | Potency, µM (doses to about 57.1 µM), hits mostly inhibitors;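 further: the protocol describes HADH2 (HSD17B10) and not the HSD17B4 of the title; nearly all actives have a fitted effect of over 70% in size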
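Enzyme plus compound, 15 min room temperature; substrate mix added (NAD+ 1 mM, beta-hydroxybutyryl-CoA 90 uM final); plates read kinetically for NADH fluorescence. HADH2 was His-tagged, E. coli-derived, 20 nM.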
A350 autofl = A350 region autofluorescence. max dye-equivalent concentration, M. Compound autofluorescence, 340/450 nm, Alexa 350 dye-equivalents; stronger effect = higher value. 59,000 tested, 11% active; in the data active means max dye-equivalent concentration above about 10 nM; inconclusive means mostly about 1.1 nM to 9.6 nM
Of the large screens only hits and unclear results are named; the others gave an inactive call. The list is not random: actives were taken first. Their share in the collection is about 13%. Unless noted, the call rests on the fitted dose curve; in most records, active means well fitted curve in the direction sought with a large enough effect; inconclusive means small, poorly fitted or top-dose-only effect, or another doubt; inactive means no such curve, though single readings can be large; an effect the other way counts as inactive or inconclusive.

c1csc(CNc2ncncc2-c2ccoc2)c1	none
Cc1ccc(CNc2ccc3c(c2)ncn3C)cc1	HSD17B inhib 25µM, A350 autofl inconclusive
Cc1cnc(CNc2ncncc2-c2cccc(C#N)c2)cn1	HADH2 inhib inconclusive
CCOC(=O)N1CCN(c2nc3ccccc3nc2C(C#N)S(=O)(=O)c2ccc(C)cc2)CC1 (stereo not drawn)	4MU fluor 1.2e-08M, HSD17B inhib inconclusive, A350 autofl 1.2e-08M
CCOC(=O)CC(=O)CSc1ccc2nnc(-c3cccc(F)c3)n2n1	4MU fluor inconclusive, HSD17B inhib inconclusive, A350 autofl inconclusive
CC(=O)OCC(=O)[C@]1(O)C(C)CC2C3CCC4=CC(=O)C=C[C@@]4(C)[C@]3(F)C(O)C[C@@]21C (stereo partly drawn)	none (no result: HADH2 inhib, 4MU fluor, A350 autofl)
CCOC(=O)c1c(NC(=O)c2nn(CC)cc2Br)sc2c1CCCCC2	HADH2 inhib 32µM, 4MU fluor 1.9e-07M, HSD17B inhib 5µM, A350 autofl 1.8e-07M
CO/N=C(/C(=O)N[C@@H]1C(=O)N2C(C(=O)O)=C(COC(N)=O)CS[C@H]12)c1ccco1	HADH2 inhib inconclusive (no result: 4MU fluor, A350 autofl)
CCCCOc1nc2ccccc2nc1C(C#N)S(=O)(=O)c1ccccc1 (stereo not drawn)	4MU fluor 3.7e-08M, A350 autofl 4.9e-08M
COCCCN=C(c1ccco1)n1c(=S)nc(-c2ccco2)n(CCCOC)c1=S	HADH2 inhib 2.5µM, HSD17B inhib inconclusive
CC(C)C[C@H]1C(=O)N2CCC[C@@H]2[C@]2(O)O[C@](NC(=O)[C@H]3C=C4c5cccc6[nH]c(Br)c(c56)C[C@H]4N(C)C3)(C(C)C)C(=O)N12	4MU fluor 2.7e-08M, A350 autofl 2.4e-08M
Cc1cc(C)c(/C=C2/C(=O)Nc3ccccc32)[nH]1	none
Cc1ccc2c(c1)[C@H]1OCC[C@H]1[C@@H](c1ccncc1)N2	none (no result: 4MU fluor, A350 autofl)
Oc1cccc(-c2nc3ccccc3s2)c1	HADH2 inhib 16µM
CC(C)(Sc1ccc(CCN(CCCCC2CCCCC2)C(=O)NC2CCCCC2)cc1)C(=O)O	HSD17B inhib 20µM
Cc1cc(NC(=O)CSC2=Nc3ccccc3C3=NC(Cc4ccccc4)C(=O)N23)n[nH]1 (stereo not drawn)	4MU fluor 1.6e-08M, A350 autofl 1.7e-08M
O=C(c1ccncc1)N1CCC2(CCCN(Cc3nccs3)C2)CC1	none
COc1ccc2[nH]cc(CCNc3ncnc4ccc(-c5ccccc5C#N)cc34)c2c1	none
O=C(CSc1ccc2nnc(-c3ccccc3)n2n1)NCC1CCCO1 (stereo not drawn)	4MU fluor 1.7e-08M, HSD17B inhib 32µM, A350 autofl 2e-08M
c1nc(N2CCNCC2)c2sc3nc(N4CCOCC4)c4c(c3c2n1)CCC4	4MU fluor inconclusive, A350 autofl inconclusive
CC1(C)CC[C@]2(C(=O)O)CC[C@@]3(C)C(=CCC4[C@@]5(C)CCC(O)C(C)(C)C5CC[C@@]43C)C2C1 (stereo partly drawn)	none (no result: HADH2 inhib, 4MU fluor, A350 autofl)
CN(C)C(=O)[C@H]1C[C@@H]1[C@H](NC(=O)OCc1ccccc1)c1ccccc1	none (no result: 4MU fluor, A350 autofl)
COc1ccc2c(c1)[nH]c1c(N3CCN(Cc4ccc5c(c4)OCO5)CC3)ncnc12	none (no result: 4MU fluor, A350 autofl)
CC(C)[C@@H](CC(=O)N[C@@H]1CCCC[C@H]1C(=O)N[C@H](CC(=O)N[C@@H](CCC(=O)O)CC(=O)O)Cc1ccccc1)NC(=O)C[C@H](CO)NC(=O)[C@@H]1CCCC[C@H]1N	none (no result: AID923, 4MU fluor, HSD17B inhib, A350 autofl)
COc1cccc2[nH]c3c(N4CCN(Cc5ccc6c(c5)OCO6)CC4)ncnc3c12	HADH2 inhib 25µM, 4MU fluor 7.4e-08M, HSD17B inhib 25µM, A350 autofl 9.9e-08M
CCc1ccc(CNc2ccc3c(c2)ncn3C)cc1	4MU fluor inconclusive, HSD17B inhib 25µM, A350 autofl inconclusive
CCOC(=O)CSC1=Nc2ccccc2C2=NC(CC(=O)NCc3ccc(OC)cc3)C(=O)N12 (stereo not drawn)	4MU fluor 1.9e-08M, A350 autofl 1.7e-08M
CCOC(=O)CSc1nnc(CNC(=O)c2ccc(OC)cc2)n1Cc1ccccc1	none
CCCCNC(=O)CC1N=C2c3ccccc3N=C(SCC(=O)Nc3cccc(C)c3)N2C1=O (stereo not drawn)	4MU fluor 1.4e-08M, A350 autofl 1.3e-08M
Clc1ccc2c(c1)C1OCCC1C(c1ccco1)N2 (stereo not drawn)	HADH2 inhib inconclusive, 4MU fluor 6.7e-07M, HSD17B inhib 10µM, A350 autofl 4.6e-07M
CCOC(=O)c1c(NC(=O)c2nn(CC)cc2Br)c(C#N)nn1-c1ccccc1	none
CCN1CCN(C(=O)c2ccc3c(c2)N(Cc2ccc(F)cc2)C(=O)c2ccccc2S3=O)CC1 (stereo not drawn)	none (no result: 4MU fluor, A350 autofl)
COc1cccc2[nH]c3c(N4CCC(C)CC4)ncnc3c12	4MU fluor 2e-08M, HSD17B inhib 13µM, A350 autofl 2.5e-08M
Cc1ccc(S(=O)(=O)C(C#N)c2nc3ccccc3nc2N2CCCCC2)cc1 (stereo not drawn)	none (no result: 4MU fluor, A350 autofl)
N#CC(c1nc2ccccc2nc1N1CCCCC1)S(=O)(=O)c1ccc(Cl)cc1 (stereo not drawn)	4MU fluor 1.4e-08M, A350 autofl 1.5e-08M
COc1ccc(CCn2c(-c3ccco3)nc3oc4ccccc4c(=O)c3c2=O)cc1	none
O=S(=O)(Nc1ccc2c(c1)OCO2)c1ccc(Br)s1	HADH2 inhib inconclusive, HSD17B inhib 32µM
CCOC(=O)CSc1ccc2nnc(-c3ccccc3)n2n1	HSD17B inhib 32µM (no result: 4MU fluor, A350 autofl)
CC1(C)S[C@@H]2[C@H](C(=O)O)N=C(Cc3ccccc3)N2[C@H]1C(=O)O	none
COCC(=O)N1CCC2(CC1)CN(c1ccccc1)C2	none
CCOC(=O)CSc1ccc2nnc(-c3cccnc3)n2n1	HADH2 inhib inconclusive, HSD17B inhib 32µM (no result: 4MU fluor, A350 autofl)
CCCC(=O)Nc1c2c(nn1-c1ccc(OC)cc1)CS(=O)C2 (stereo not drawn)	none
Cc1c(Cl)cccc1-n1nnnc1-c1cccs1	none
c1ncc(CC2CCNCC2)[nH]1	none (no result: 4MU fluor, A350 autofl)
O=C(CSc1ccc2nnc(-c3cccnc3)n2n1)N1CCOCC1	HADH2 inhib inconclusive, HSD17B inhib inconclusive (no result: 4MU fluor, A350 autofl)
CCC(C)NC(=O)c1c(N)n(/N=C/c2ccccn2)c2nc3ccccc3nc12 (stereo not drawn)	none
CCOC(=O)c1c(NC(=O)c2nn(CC)cc2Br)sc(C)c1C	4MU fluor 4.9e-07M, A350 autofl 4.8e-07M
COC(=O)C(CC(=O)c1ccc(Br)cc1)n1ccnc1 (stereo not drawn)	HADH2 inhib inconclusive, HSD17B inhib 25µM
CSc1nc2[nH]c3c(c2c2nnnn12)CCCC3	4MU fluor 2.3e-08M, A350 autofl 2.6e-08M (no result: HADH2 inhib, AID923, HSD17B inhib)
COC(=O)C1(C)C=CC2(CCCCC2)N1C(=O)c1ccccc1 (stereo not drawn)	none (no result: 4MU fluor, A350 autofl)

Source: PubChem (National Center for Advancing Translational Sciences (NCATS))
